Test results reported in PubChem BioAssay (Tox21).
Records with an inconclusive call do not appear. Active and inactive are the calls of the source. Unless noted, the call rests on the fitted dose curve.

Tests used:
[1] = qHTS assay to identify small molecule antagonists of the sonic hedgehog signaling (Shh) pathway (AID 1259369); further: nearly all actives have a fitted effect of over 45% in size
How it was run: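 Antagonist mode: compound added to 3T3 Gli1-Luc cells followed by conditioned-medium stimulation, 24 h at 37 C, 5% CO2. Inhibition taken as loss of Gli1-driven luciferase luminescence.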

[2] = biological target: Estrogen receptor beta (Homo sapiens) (UniProt Q92731); experiment: qHTS assay to identify small molecule agonists of the estrogen receptor beta (ER-beta) signaling pathway (AID 1259377; active means well fitted activation curve with a large enough effect in the signal ratio in the repeat runs, not every such curve was filed as active; the % refers to the signal ratio)
Estrogen receptor beta (Homo sapiens), sequence (Q92731 whole entry, looked up): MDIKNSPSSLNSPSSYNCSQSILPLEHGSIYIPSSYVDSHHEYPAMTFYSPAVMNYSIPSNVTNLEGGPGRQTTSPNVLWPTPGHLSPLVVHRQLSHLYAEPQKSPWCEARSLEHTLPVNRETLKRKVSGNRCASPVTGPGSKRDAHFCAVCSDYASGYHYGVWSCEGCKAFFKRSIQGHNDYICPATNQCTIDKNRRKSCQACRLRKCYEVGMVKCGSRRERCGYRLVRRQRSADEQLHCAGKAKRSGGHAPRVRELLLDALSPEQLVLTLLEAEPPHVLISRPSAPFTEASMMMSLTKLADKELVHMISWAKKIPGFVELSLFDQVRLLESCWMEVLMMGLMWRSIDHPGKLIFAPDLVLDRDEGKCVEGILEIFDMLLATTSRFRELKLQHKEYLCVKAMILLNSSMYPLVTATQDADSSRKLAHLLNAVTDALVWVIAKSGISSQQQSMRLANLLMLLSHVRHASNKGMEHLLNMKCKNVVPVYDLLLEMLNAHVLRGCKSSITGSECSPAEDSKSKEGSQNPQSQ
How it was run: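 A UAS-controlled beta-lactamase reporter in ER-beta-UAS-bla HEK293T cells reports receptor activation. Compounds act for 16 hr at 37C in 2% charcoal-stripped serum, and a FRET substrate is read by fluorescence after 2 hours.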

[3] = biological target: Estrogen receptor beta (Homo sapiens) (UniProt Q92731); experiment: qHTS assay to identify small molecule antagonists of the estrogen receptor beta (ER-beta) signaling pathway (AID 1259378; active means well fitted inhibition curve with a large enough effect in the signal ratio in the repeat runs, not every such curve was filed as active; the % refers to the signal ratio)
How it was run: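 ER-beta-UAS-bla HEK293T cells in 2% charcoal-stripped FBS medium treated with compound plus 1nM final 17-beta-estradiol for 16 hr at 37C. Beta-lactamase reporter read by FRET substrate fluorescence after 2 hours at room temperature.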

[4] = qHTS assay to identify small molecule agonists of the androgen receptor (AR) signaling pathway in the presence of an antagonist - cell viability counter screen (AID 1259379; active means well fitted curve in the direction sought with a large enough effect in the repeat runs; an effect the other way counts as inactive or inconclusive;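 further: MDA-kb2 human breast cancer cells carrying an MMTV luciferase reporter; series mostly up to about 92 µM; nearly all actives have a fitted effect of over 25% in size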)
How it was run: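 Cytotoxicity counter-screen run in the same wells as the nilutamide-challenged (3.0 µM final) AR agonist assay in MDA-kb2 cells. Compounds tested at 15 concentrations for 16 h, 37 °C without CO2; CellTiter-Fluor fluorescence read.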

[5] = qHTS assay to identify small molecule agonists of the estrogen receptor beta (ER-beta) signaling pathway - cell viability counter screen (AID 1259380; active means well fitted curve in the direction sought with a large enough effect in the repeat runs; an effect the other way counts as inactive or inconclusive; further: nearly all actives have a fitted effect of over 30% in size)
How it was run: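 Cell viability counter screen: CellTiter-Glo luminescence (30 min, room temperature) measured in the same wells as the beta-lactamase readout, after 16 hr compound exposure at 37C of ER-beta-bla HEK293T cells in 2% charcoal-stripped FBS medium.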

[6] = qHTS assay to identify small molecule antagonists of the estrogen receptor beta (ER-beta) signaling pathway - cell viability counter screen (AID 1259382; active means well fitted curve in the direction sought with a large enough effect in the repeat runs; an effect the other way counts as inactive or inconclusive; further: series mostly up to about 92 µM; nearly all actives have a fitted effect of over 55% in size)
How it was run: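 Cytotoxicity was measured in the same wells by CellTiter-Glo luminescence after 30 min at room temperature. Cells were ER-beta-bla HEK293T in charcoal-stripped serum, given compound together with 1 nM E2 and incubated 16 h at 37C.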

[7] = biological target: Estrogen receptor (Homo sapiens) (UniProt P03372); experiment: qHTS assay to identify small molecule agonists of the estrogen receptor alpha (ER-alpha) signaling pathway in the presence of an antagonist (AID 1259383); further: top concentration of the series differs between compounds; nearly all actives have a fitted effect of over 15% in size
Estrogen receptor (Homo sapiens), sequence (P03372 whole entry, looked up): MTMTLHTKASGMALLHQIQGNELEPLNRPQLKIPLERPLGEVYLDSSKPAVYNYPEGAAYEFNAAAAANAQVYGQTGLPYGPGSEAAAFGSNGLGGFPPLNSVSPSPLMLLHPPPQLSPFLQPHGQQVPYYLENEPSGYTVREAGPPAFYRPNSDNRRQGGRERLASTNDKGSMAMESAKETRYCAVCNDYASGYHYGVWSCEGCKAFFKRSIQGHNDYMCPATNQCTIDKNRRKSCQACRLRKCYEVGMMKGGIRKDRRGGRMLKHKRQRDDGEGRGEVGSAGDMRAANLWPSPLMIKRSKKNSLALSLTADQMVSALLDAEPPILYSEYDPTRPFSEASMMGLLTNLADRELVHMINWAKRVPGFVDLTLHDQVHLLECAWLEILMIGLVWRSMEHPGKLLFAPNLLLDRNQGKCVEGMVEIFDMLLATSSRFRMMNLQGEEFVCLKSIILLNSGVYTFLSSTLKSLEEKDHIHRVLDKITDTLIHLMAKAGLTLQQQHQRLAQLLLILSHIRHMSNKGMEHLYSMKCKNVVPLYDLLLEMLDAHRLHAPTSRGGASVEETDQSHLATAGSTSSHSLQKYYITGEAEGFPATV
How it was run: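 Agonist-mode confirmation run in the presence of 10.0nM (final) ICI-182,780 antagonist. The reporter was ERE-driven luciferase in VM7Luc4E2 cells, grown in charcoal-stripped serum. Cells were exposed to 15-concentration compound series for 22hr, then ONE-Glo luminescence was read.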

[8] = qHTS assay to identify small molecule agonists or antagonists of the thyroid stimulating hormone receptor (TSHR) signaling pathway - wild type cell line counter screen (AID 1259384)
How it was run: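 Wild-type Hek293 cells, 800/well, 18 h at 37C, then compound with Ro20-1724 for 30 min RT. cAMP by HTRF (cAMP-d2/anti-cAMP cryptate), 1 h RT, fluorescence read. 15 concentrations, triplicates.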

[9] = biological target: Thyrotropin receptor (Homo sapiens) (UniProt P16473); experiment: qHTS assay to identify small molecule antagonists of the thyroid stimulating hormone receptor (TSHR) signaling pathway (AID 1259385); further: nearly all actives have a fitted effect of over 20% in size
Thyrotropin receptor (Homo sapiens), sequence (P16473 whole entry, looked up): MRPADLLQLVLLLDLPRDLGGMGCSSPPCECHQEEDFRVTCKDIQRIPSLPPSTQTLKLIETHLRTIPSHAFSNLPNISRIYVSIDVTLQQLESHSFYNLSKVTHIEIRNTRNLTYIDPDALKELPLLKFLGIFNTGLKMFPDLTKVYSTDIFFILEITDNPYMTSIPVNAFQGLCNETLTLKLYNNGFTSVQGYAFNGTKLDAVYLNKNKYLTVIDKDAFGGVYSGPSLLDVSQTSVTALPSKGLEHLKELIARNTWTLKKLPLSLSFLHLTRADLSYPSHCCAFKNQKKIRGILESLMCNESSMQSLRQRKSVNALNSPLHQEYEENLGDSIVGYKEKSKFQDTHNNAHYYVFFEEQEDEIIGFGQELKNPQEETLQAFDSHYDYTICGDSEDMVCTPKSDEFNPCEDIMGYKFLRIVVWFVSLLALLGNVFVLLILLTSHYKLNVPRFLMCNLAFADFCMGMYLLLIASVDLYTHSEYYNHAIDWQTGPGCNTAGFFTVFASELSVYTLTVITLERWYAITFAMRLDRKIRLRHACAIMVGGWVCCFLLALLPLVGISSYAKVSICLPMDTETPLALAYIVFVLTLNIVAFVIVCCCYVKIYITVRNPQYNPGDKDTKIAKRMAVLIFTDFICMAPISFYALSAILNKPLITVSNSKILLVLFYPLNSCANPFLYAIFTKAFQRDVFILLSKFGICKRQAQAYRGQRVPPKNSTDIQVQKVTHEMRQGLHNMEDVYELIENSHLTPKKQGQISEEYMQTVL
How it was run: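 TSHR-HEK293 cells (800/well) plated 18 h, then compounds with Ro20-1724 and TSH at 1.5 ng/mL final, 30 min at room temperature. cAMP quantified by HTRF (cAMP-d2/anti-cAMP-cryptate, 1 h); 15 concentrations in triplicate.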

[10] = biological target: Androgen receptor (Homo sapiens) (UniProt P10275); experiment: qHTS assay to identify small molecule agonists of the androgen receptor (AR) signaling pathway in the presence of an antagonist (AID 1259381); further: nearly all actives have a fitted effect of over 15% in size
Androgen receptor (Homo sapiens), sequence (P10275 whole entry, looked up): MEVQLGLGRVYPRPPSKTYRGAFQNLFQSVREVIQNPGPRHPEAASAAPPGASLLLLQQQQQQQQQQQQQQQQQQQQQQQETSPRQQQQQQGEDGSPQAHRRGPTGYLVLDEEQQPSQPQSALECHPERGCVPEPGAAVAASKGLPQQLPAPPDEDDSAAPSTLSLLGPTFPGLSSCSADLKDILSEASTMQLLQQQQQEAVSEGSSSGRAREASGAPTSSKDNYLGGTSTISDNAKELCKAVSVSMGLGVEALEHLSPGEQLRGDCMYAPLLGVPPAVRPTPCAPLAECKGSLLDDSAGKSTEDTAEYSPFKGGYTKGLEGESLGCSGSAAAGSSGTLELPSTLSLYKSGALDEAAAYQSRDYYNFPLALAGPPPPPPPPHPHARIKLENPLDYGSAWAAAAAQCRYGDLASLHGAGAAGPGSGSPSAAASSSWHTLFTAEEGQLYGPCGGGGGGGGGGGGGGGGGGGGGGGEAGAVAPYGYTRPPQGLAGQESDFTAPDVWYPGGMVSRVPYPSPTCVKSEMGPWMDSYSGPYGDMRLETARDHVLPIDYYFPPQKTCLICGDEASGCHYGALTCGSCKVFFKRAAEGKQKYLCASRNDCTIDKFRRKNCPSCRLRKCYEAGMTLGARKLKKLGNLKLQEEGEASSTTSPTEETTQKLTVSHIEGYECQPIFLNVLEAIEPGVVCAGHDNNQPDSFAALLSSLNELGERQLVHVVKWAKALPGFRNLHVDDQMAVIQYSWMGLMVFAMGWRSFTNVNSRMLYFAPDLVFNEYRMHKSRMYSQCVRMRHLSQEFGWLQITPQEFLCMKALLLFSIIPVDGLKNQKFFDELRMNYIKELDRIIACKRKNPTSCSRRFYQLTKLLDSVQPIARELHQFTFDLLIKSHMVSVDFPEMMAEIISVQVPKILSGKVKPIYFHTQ
How it was run: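 Agonist-mode confirmation run against 3.0 uM final nilutamide: compounds titrated at 15 concentrations onto MDA-kb2 MMTV-luciferase reporter cells. Luminescence measured with ONE-Glo following 16 hr incubation, 37C, 0% CO2.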

Measured: Potency

CC1=CC(=O)[C@H]2C[C@@H]1C2(C)C
inactive: [1] | [2] | [3] | [4] | [5] | [6] | [7]

CCOC(=O)CCC(=O)OCC
inactive: [1] | [2] | [3] | [4] | [5] | [6] | [7] | [8] | [9]

CCC(C)(CN(C)C)OC(=O)c1ccccc1 (stereo not drawn)
inactive: [1] | [2] | [3] | [4] | [5] | [6]

Cc1ncc([C@@H](CCCCCCc2ccc3c(n2)NCCC3)CC(=O)O)cn1
inactive: [1] | [2] | [3] | [4] | [5] | [6] | [7]

CC(C)c1ccc2ncccc2c1
inactive: [1] | [2] | [3] | [4] | [5] | [6] | [7]

CCOC(=O)c1ccccc1
inactive: [1] | [2] | [3] | [4] | [5] | [6] | [7]

O=C(O)CCSCCC(=O)O
inactive: [1] | [2] | [3] | [4] | [5] | [10] | [6] | [7] | [8] | [9]

N[C@H](C(=O)O)[C@@H](O)c1ccc(O)c(O)c1
inactive: [1] | [2] | [3] | [4] | [5] | [6] | [7] | [8] | [9]

CC(=O)N1C[C@H](O)C[C@H]1C(=O)O
inactive: [1] | [2] | [3] | [4] | [5] | [10] | [6] | [7] | [8] | [9]

CCCCCC(=O)OCCc1ccccc1
inactive: [1] | [2] | [3] | [4] | [5] | [6] | [7] | [8]

CC1(C)OC[C@@H](COC(=O)CCc2ccc(OC[C@@H](O)CNCCNC(=O)N3CCOCC3)cc2)O1
inactive: [1] | [2] | [3] | [4] | [5] | [10] | [6] | [7] | [8] | [9]

CC(C)C1CCC(O)CC1 (stereo not drawn)
inactive: [1] | [2] | [3] | [4] | [5] | [10] | [6] | [8]

Cc1ccc(-c2ccccc2C#N)cc1
inactive: [1] | [2] | [3] | [4] | [5] | [10] | [6] | [7] | [8] | [9]

C=C(C)C(=O)OCC1CCCO1 (stereo not drawn)
inactive: [1] | [2] | [3] | [4] | [5] | [6]

O=S(=O)(O)c1cc(O)c(O)c(S(=O)(=O)O)c1
inactive: [1] | [2] | [3] | [4] | [5] | [10] | [6] | [7]

CC(CC=O)CC(C)(C)C (stereo not drawn)
inactive: [1] | [2] | [3] | [4] | [5] | [6] | [7] | [8]

C=COCC1CCC(COC=C)CC1 (stereo not drawn)
inactive: [1] | [2] | [3] | [4] | [5] | [6] | [7] | [8]

CCOc1c(N2CCOCC2)cnn(C)c1=O
inactive: [1] | [2] | [3] | [4] | [5] | [10] | [6] | [7] | [8] | [9]

CC(N)C12CC3CC(CC(C3)C1)C2 (stereo not drawn)
inactive: [1] | [2] | [3] | [4] | [5] | [6] | [7] | [8] | [9]

CC(COc1ccccc1)NN (stereo not drawn)
inactive: [1] | [2] | [3] | [4] | [5] | [6] | [7] | [8]

NS(=O)(=O)Cc1noc2ccccc12
inactive: [1] | [2] | [3] | [4] | [5] | [10] | [6] | [8] | [9]

CCCCCCC#CC(=O)OC
inactive: [1] | [2] | [3] | [4] | [5] | [6]

CCC(C(=O)NC(=O)NC(C)=O)c1ccccc1 (stereo not drawn)
inactive: [1] | [2] | [3] | [4] | [5] | [6] | [7] | [8] | [9]

CCCCCCC1CCC(=O)O1 (stereo not drawn)
inactive: [1] | [2] | [3] | [4] | [5] | [6] | [7] | [8] | [9]

O=C(CO)[C@@H](O)[C@H](O)[C@@H](O)CO
inactive: [1] | [2] | [3] | [4] | [5] | [6] | [7] | [8]

Cc1ccc(-c2ncc(Cl)cc2-c2ccc(S(C)(=O)=O)cc2)cn1
inactive: [1] | [2] | [3] | [4] | [5] | [10] | [6] | [7] | [8] | [9]

CC(C)(CCC(=O)O)C(=O)O
inactive: [1] | [2] | [3] | [4] | [5] | [6] | [7]

Cc1ccc(C(=O)c2ccccc2)cc1
inactive: [1] | [2] | [3] | [4] | [5] | [10] | [6] | [7] | [8] | [9]
